# G9a inh: inhibitors of human histone lysine methyltransferase G9a; Q96KQ7; G9a H3K9 monomethylation, AlphaScreen, 2 h; Potency, µM (doses to about 102 µM), without a hit: top-dose activity, negative = inhibition, actives largely listed as inhibitors; actives 8.8% (n = 350,000); AID 504332; note: potency is the fitted concentration of half-maximal effect; % is set by controls: 0 for no effect and ±100 for the full control effect; nearly all actives have a fitted effect of over 75% in size
#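 Signal arises when biotinylated H3K9 peptide, once monomethylated, bridges streptavidin donor and antibody-captured acceptor beads. Enzyme at 20 nM was preincubated 15 min with test compounds; peptide 500 nM and SAM 20 uM then reacted for 2 h.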
# Six1-Eya2 blk: blocks human Six1 binding to Eya2; Q15475+O00167; actives 0.56% (n = 360,000); AID 651725; AlphaScreen GST-Six1/His-Eya2 binding, biochemical; hits give low values; activity change, % (concentration not given with the values); in the data active = activity change below about -65%; inconclusive = mostly about -30% to -63%; note: % is set by controls: 0 for no effect and ±100 for the full control effect
#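 Six1/Eya2 binding was read as AlphaScreen signal after compounds were pinned into GST-Six1 plus His-tagged Eya2 (5X stock 250/500 nM) in pH 8.0 Tris/NaCl/TCEP buffer, beads added, then incubated 1 h, 37 C, dark.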
# HP1b binding inh: HP1-beta chromodomain-methylated histone interaction inhibition; P83916; AlphaScreen HP1-beta / biotin-H3K9me3 peptide binding; Potency, µM (series often up to 114 µM), for the others: at the top dose activity change, negative = inhibition, actives largely listed as inhibitors; actives 0.56% (n = 390,000); AID 540317; note: potency is the fitted concentration of half-maximal effect; nearly all actives have a fitted effect of over 70% in size
#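 AlphaScreen: HP1-beta (50 nM) preformed 30 min with biotin-H3(1-18)K9me3 peptide (50 nM) in PBS pH 7.4, 0.01% Tween-20. Compound added for 30 min at RT, then streptavidin donor/nickel chelate acceptor beads (10 ug/mL) for 30 min.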
# JMJD2A Tudor: JMJD2A Tudor domain (human) inhibition | O75164 | Potency, µM (series often up to 114 µM), inactives show top-dose activity change, negative = inhibition, most hits filed as inhibitors | AID 504339 | actives 4.4% (n = 390,000) | AlphaScreen JMJD2A-Tudor / H3K4me3 peptide binding; note: potency is the fitted concentration of half-maximal effect; % is set by controls: 0 for no effect and ±100 for the full control effect; nearly all actives have a fitted effect of over 50% in size
# Target sequence (O75164 whole entry, looked up, the tested form may be a part): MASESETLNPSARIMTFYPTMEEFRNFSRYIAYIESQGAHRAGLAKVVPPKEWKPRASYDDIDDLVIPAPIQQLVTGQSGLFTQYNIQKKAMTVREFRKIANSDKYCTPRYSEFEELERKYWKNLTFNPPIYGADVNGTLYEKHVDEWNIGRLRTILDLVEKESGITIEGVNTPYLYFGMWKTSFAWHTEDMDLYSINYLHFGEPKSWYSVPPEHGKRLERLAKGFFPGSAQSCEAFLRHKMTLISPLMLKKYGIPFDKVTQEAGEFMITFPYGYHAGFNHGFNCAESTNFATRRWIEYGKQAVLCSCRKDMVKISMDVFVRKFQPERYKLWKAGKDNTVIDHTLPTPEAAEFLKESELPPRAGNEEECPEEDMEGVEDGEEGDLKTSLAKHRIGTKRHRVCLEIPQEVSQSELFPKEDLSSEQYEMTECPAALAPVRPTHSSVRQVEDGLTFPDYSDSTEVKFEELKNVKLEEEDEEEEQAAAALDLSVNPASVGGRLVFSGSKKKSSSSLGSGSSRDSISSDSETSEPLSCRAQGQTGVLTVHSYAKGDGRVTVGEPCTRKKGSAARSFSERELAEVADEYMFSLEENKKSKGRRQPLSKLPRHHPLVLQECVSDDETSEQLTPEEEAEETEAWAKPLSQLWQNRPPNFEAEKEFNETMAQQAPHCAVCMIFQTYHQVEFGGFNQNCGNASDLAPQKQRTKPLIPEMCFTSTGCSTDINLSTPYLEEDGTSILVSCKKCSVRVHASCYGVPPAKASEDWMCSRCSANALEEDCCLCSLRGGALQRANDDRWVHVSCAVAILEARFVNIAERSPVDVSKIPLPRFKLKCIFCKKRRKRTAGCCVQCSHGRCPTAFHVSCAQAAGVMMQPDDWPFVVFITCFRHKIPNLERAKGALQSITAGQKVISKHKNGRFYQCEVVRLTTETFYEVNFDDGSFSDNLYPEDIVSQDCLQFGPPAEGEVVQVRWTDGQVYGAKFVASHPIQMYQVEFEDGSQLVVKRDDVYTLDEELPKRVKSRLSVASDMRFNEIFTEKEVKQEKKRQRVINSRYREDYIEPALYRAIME
# BAZ2B inh: blocks human BAZ2B. Q9UIF8. AlphaScreen BAZ2B-H3K14Ac peptide displacement. Potency, µM (series often up to 114 µM), for the others: at the highest dose activity change, negative = inhibition, hits mostly inhibitors. actives 4.4% (n = 360,000); note: potency is the fitted concentration of half-maximal effect; % is set by controls: 0 for no effect and ±100 for the full control effect; nearly all actives have a fitted effect of over 60% in size
#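 Complex of BAZ2B and biotin-H3K14Ac (50 nM apiece) forms over 30 min at RT, then faces library compounds up to 110 uM for another 30 min; AlphaScreen beads added, 20 min dark incubation, luminescence read.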
# CtBP-E1A inh: inhibitors of CtBP/E1A interaction; AlphaScreen GST-E1A/His-CtBP binding, 1536-well; hits give low values; activity change, % (no concentration beside the values); actives 0.49% (n = 340,000); in the data active = activity change below about -65%; inconclusive = mostly about -30% to -63%; note: % is set by controls: 0 for no effect and ±100 for the full control effect
#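 AlphaScreen with 125 nM GST-E1A and 125 nM His-CtBP (5X stocks) in Tris pH 8.0, 300 mM NaCl, BSA, Tween 20, TCEP. Compounds preincubated 2 h at 37 deg C, then glutathione donor/nickel acceptor beads added for 1 h at 37 deg C in dark.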
# An asterisk follows results filed as active; ? = inconclusive; · = not tested or not shown; [ ] = dose if it differs, or a comment. A selection: hits, their analogues and other compounds. The true share with any hit is near 10%. Unless noted, calls come from the whole dose curve; as a rule, active = well fitted inhibition curve with a large enough effect; inconclusive = small, poorly fitted or top-dose-only effect; inactive = no such curve, though single readings can be large or run the other way.
SMILES,G9a inh,Six1-Eya2 blk,HP1b binding inh,JMJD2A Tudor,BAZ2B inh,CtBP-E1A inh
CCn1nnc(NC(=O)Cc2ccc(Cl)cc2)n1,12.7%,0.5,32.4%,-12.6%,-14.4%,-2.0
Cc1ccc(CNC(=O)C2CCN(S(=O)(=O)c3cccs3)CC2)cc1,-2.1%,4.3,8.4%,89.1µM*,8.0%,6.6
O=C(CSc1nccn1-c1ccccc1)NCc1ccc(F)cc1,-38.0%,-1.4,15.9%,-8.8%,-20.9%,-1.1
CC(=O)Nc1nc(C)c(-c2csc(Nc3cccc(C(C)=O)c3)n2)s1,39.8µM*,?,-8.0%,-28.8%,-39.0%,·
CCN(CC)CCN(C(=O)c1ccc2c(c1)CCCC2)c1nc2ccc(F)cc2s1,50.1µM*,-11.5,15.3%,-35.2%,·,-6.6
O=C(Cc1csc2ccccc12)NCc1cccc(Br)c1,12.4%[59 µM],·,41.3%,-7.7%,10.2%,·
Cc1noc(C)c1CSCC(=O)N(C)CC(=O)Nc1ccccc1Br,-1.1%,-3.3,3.9%,-15.9%,10.7%,1.7
Cc1cc(OCC(=O)NC2CC(C)(C)NC(C)(C)C2)c2c(C)c(C)c(=O)oc2c1,-9.4%,3.0,24.1%,-10.4%,?,-4.9
O=C(c1ccc2c(c1)OCO2)[C@@H]1[C@@H]2C(=O)N(C3CCCCC3)C(=O)[C@@H]2C2c3ccccc3C=CN21 (stereo partly drawn),31.6µM*,14.2,25.1%,-17.4%,-27.9%,23.1
COC(=O)C(=Cc1ccccc1[N+](=O)[O-])C(=O)OC,?,2.0,34.6%,-12.7%,-5.5%,·
CCCCCCCCC[n+]1cccc2c3ccccc3ccc21,·,-3.6,42.0%,6.3%,8.7%,-2.0
CO[C@H](C(=O)[C@@H](O)[C@@H](C)O)C1Cc2cc3cc(O[C@H]4C[C@@H](O[C@H]5C[C@@H](O)[C@H](O)[C@@H](C)O5)[C@@H](O)[C@@H](C)O4)c(C)c(O)c3c(O)c2C(=O)[C@H]1O[C@H]1C[C@@H](O[C@H]2C[C@@H](O[C@H]3C[C@](C)(O)[C@H](O)[C@@H](C)O3)[C@H](O)[C@@H](C)O2)[C@H](O)[C@@H](C)O1 (stereo partly drawn),-10.6%[12.7 µM],·,·,·,·,·
Cc1ccc(N(CC(O)CN2CCOCC2)S(=O)(=O)c2ccc([N+](=O)[O-])cc2)cc1 (stereo not drawn),18.5%,2.6,29.5%,-13.0%,-13.6%,-19.9
O=C(COc1ccccc1)NCc1ccccc1,33.9%,4.7,21.3%,0.6%,7.7%,36.0
Cc1n[nH]c(=S)n1/N=C/c1ccc(OCc2ccc(Cl)cc2Cl)cc1,11.2µM*,-6.0,50.3%,-6.2%,4.4%,7.1
O=C(NCC(c1cccs1)N1CCOCC1)c1ccc([N+](=O)[O-])cc1 (stereo not drawn),-9.2%,9.3,12.3%,-10.1%,-0.5%,2.0
S=C1NCCc2ccccc2C1c1ccccc1 (stereo not drawn),?,-25.9,?,-32.5%,44.7µM*,-17.4
CC(=O)O[C@H]1C[C@@H]2CCC3C(CC[C@@]4(C)[C@H]3C[C@H]([N+]3(C)CCCCC3)[C@@H]4OC(C)=O)[C@@]2(C)C[C@@H]1[N+]1(C)CCCCC1 (stereo partly drawn),9.4%[12.7 µM],·,·,·,·,·
O=C(Nc1ccc2c(c1)OCO2)[C@@H]1[C@@H]2C(=O)N(C3CCCCC3)C(=O)[C@@H]2C2c3ccccc3C=CN21 (stereo partly drawn),10µM*,·,·,·,2.5%,·
COc1ccc(NC(=O)C(Cc2ccccc2)NS(=O)(=O)c2ccc3c(c2)oc(=O)n3C)c(OC)c1 (stereo not drawn),21.3%[59 µM],·,66.4%,4.7%,2.5%,·
CCN(CC)C(=O)c1sc(NC(=O)c2ccoc2C)c(C(=O)OC)c1C,12.6µM*,2.3,?,-28.7%,0.5%,-3.5
CCC(CO)Oc1cc(NCc2cccnc2)c2ncn(C(C)C)c2c1 (stereo not drawn),·,7.0,10.1%,79.4µM*,·,-15.3
COc1ccc(-c2nc3scc(CCNS(=O)(=O)c4cccc(C(C)=O)c4)n3n2)cc1,-6.1%[59 µM],·,8.9%,-25.6%,-16.1%,·
N#CCCSc1ccccc1NC(=O)c1ccc(S(=O)(=O)N2CCCC2)cc1,10µM*,·,·,·,2.8%,·
COc1ccccc1C(=O)Nc1cc2c(cc1N1CCCCC1)n(C)c(=O)n2C,-32.1%[59 µM],·,-23.0%,?,?,·
CCN(CC)CCNC(C(=O)Nc1cc(C(F)(F)F)ccc1Cl)c1ccccc1 (stereo not drawn),10µM*,0.9,31.7%,-7.5%,?,0.9

# Compound activity as filed in PubChem.
